Compound activity (PubChem BioAssay)
LASV entry inh: inhibitors of Lassa virus binding or cell entry; Lassa virus pseudotype entry inhibition, cell reporter; Potency, µM (doses to about 37.9 µM), usual class: inhibitors; 1.2% of 300,000 active; AID 540256; calls by dose curve; tested in HEK293 cells; further: nearly all actives have a fitted effect of over 50% in size
Pf growth 48h: inhibits P. falciparum growth in the first generation, 48 h; P. falciparum luciferase growth in erythrocytes, 48 h; Potency, µM (titrated, usually from 28.7 µM), most hits filed as inhibitors; 5.9% of 310,000 active; AID 504832
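Here the parasites carry a stable luciferase gene and grow inside erythrocytes in Albumax-based RPMI medium with compound for one erythrocytic cycle. Activity is scored as loss of luminescent signal.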
Shiga inhibitor: Shiga toxin inhibition; Vero cells, Shiga toxin protein synthesis inhibition reporter; inhibition, % at 38.7 µM; 9.2% of 290,000 active; in the data active means inhibition mostly above about 28%, no sharp cut-off; inactive means mostly below about 43%
Pf growth 96h: inhibits malaria parasite growth, 96 h. P. falciparum luciferase reporter growth, 96 h. Potency, µM (top dose mostly 28.7 µM), actives largely listed as inhibitors. 6.9% of 320,000 active. AID 504834
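Compounds incubated with erythrocytes infected by luciferase-expressing P. falciparum (2% hematocrit, 0.05% parasitemia final) for 96 hours, 37 C in 5% CO2. Growth inhibition scored as decreased luciferase luminescence.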
Cycloheximide cs: counter-screen for Shiga toxin inhibitors: cycloheximide protein synthesis inhibition; cell reporter, cycloheximide protein synthesis inhibition counterscreen; max response, %; 12% of 300,000 active; AID 2314; in the data active means max response mostly above about 13%, no sharp cut-off; inactive means mostly below about 14%; further: read at 38.3 µM for the half of the compounds with a filed dose
MARV entry inh: Marburg virus entry inhibition | Potency, µM (highest dose often 37.8 µM), usual class: inhibitors | Marburg virus pseudotyped entry inhibition, cell reporter | 1.8% of 300,000 active; calls by dose curve; tested in HEK293 cells
Large screens that a line does not name were inactive. Only some compounds are listed: those with a hit (about 19% of all), similar ones and a draw of the others. Unless noted, the call rests on the fitted dose curve; in most records, active means well fitted inhibition curve with a large enough effect; inconclusive means small, poorly fitted or top-dose-only effect, or another doubt; inactive means no such curve, though single readings can be large or run the other way.

Cc1c(C(=O)Nc2cc(F)ccc2F)sc2nc3n(c(=O)c12)CCCCC3	Pf growth 96h inconclusive, Cycloheximide cs 36
O=C(CSc1nnnn1C1CCCC1)N1CCOCC1	Pf growth 96h inconclusive, Cycloheximide cs 36
COC(=O)C1=C(C)NC=C([N+](=O)[O-])C1c1ccc(OC)cc1 (stereo not given)	Pf growth 96h inconclusive
FC(F)(F)c1cccc(Cc2noc(CN3CCCC3)n2)c1	none
CCCCN1CC(=O)N2[C@H]3c4ccccc4OC[C@@H]3[C@H](c3ccccc3)[C@]2(C)C1=O	Pf growth 48h inconclusive, Pf growth 96h 5.86µM (no result: LASV entry inh, Shiga inhibitor, Cycloheximide cs, MARV entry inh)
COc1ccc(N=Cc2ccc(N(CCC#N)CCC#N)cc2)cc1	none (no result: Pf growth 48h, Shiga inhibitor, Pf growth 96h, Cycloheximide cs)
N/C(=N\OS(=O)(=O)c1ccc2ccccc2c1)c1ccccn1	none
C=CCn1c(=O)c(C(=O)NCCNCC)c(O)c2ccccc21	none
Cn1ccnc1SCc1cc(=O)[nH]c2ccccc12	Cycloheximide cs 17
CC[n+]1c(C=C2C=C(C)OC(C)=C2)sc2ccccc21	LASV entry inh 5.01µM, Pf growth 48h inconclusive, Pf growth 96h inconclusive, MARV entry inh inconclusive
N#CC1=C(N)Oc2n[nH]c(-c3ccccc3)c2C1c1cccnc1 (stereo not given)	none
COc1ccc(OCCSc2nc3nc(C)cc(C)n3n2)cc1	none (no result: LASV entry inh, MARV entry inh)
CN1CCN(NC(=O)c2ccc(S(=O)(=O)N3CC4(C)CC3CC(C)(C)C4)cc2)CC1 (stereo not given)	none (no result: LASV entry inh, MARV entry inh)
COc1ccc(/C=N/N2C(=O)C3C4C=CC(CC4)C3C2=O)c(OC)c1 (stereo not given)	Shiga inhibitor 54.7, Cycloheximide cs 45.3, MARV entry inh inconclusive
Cc1ccc(C(=O)CCC(=O)NCc2ccccc2)cc1	Pf growth 96h inconclusive (no result: LASV entry inh, MARV entry inh)
CC(C)(C)c1ccc(NC(=O)COC(=O)c2ccc([N+](=O)[O-])s2)cc1	Cycloheximide cs 14
Cc1ccc(C)c(-c2ccc(=O)n(Cc3c(F)cccc3Cl)n2)c1	Pf growth 96h inconclusive, MARV entry inh inconclusive
CCOP(=O)(c1ccc(N(C)C)cc1)C(O)c1ccc(C)cc1 (stereo not given)	none
C/C(=N/NC(=O)c1cccc(C)c1)c1c(O)cc(C)oc1=O	Shiga inhibitor 61.4, Cycloheximide cs 31.2, MARV entry inh inconclusive
CCOc1nc2cccc(C(=O)O)c2n1Cc1ccc(-c2ccccc2-c2nn[nH]n2)cc1	Pf growth 48h inconclusive, Pf growth 96h 2.1µM (no result: LASV entry inh, Shiga inhibitor, Cycloheximide cs, MARV entry inh)
CC(NC(=O)c1ccc(C#N)cc1)C1CC2CCC1C2 (stereo not given)	LASV entry inh inconclusive
O=C(C[n+]1cc(-c2ccc(F)cc2)n2c1CCC2)Nc1nc(-c2ccccc2)cs1	Pf growth 48h inconclusive, Pf growth 96h inconclusive, MARV entry inh inconclusive
O=C(NCCCl)C1Cc2c(ccc3ccccc23)O1 (stereo not given)	none
CC(=O)N(CCc1cccc(C)c1)Cc1cc2ccc(C)cc2[nH]c1=O	Pf growth 96h 0.074µM (no result: LASV entry inh, MARV entry inh)
COC(=O)c1ccc(NC(=O)CNc2ccccc2)cc1	Shiga inhibitor 61, Cycloheximide cs 36
O=C(Nc1ccccc1)c1ccsc1	Cycloheximide cs 27
CC1CCCCC1NC(=O)CCCc1nc2ccccc2c(=O)[nH]1 (stereo not given)	Pf growth 96h inconclusive, Cycloheximide cs 7.8, MARV entry inh inconclusive
COc1ccc(Nc2ncc(C(=O)N3CCN(c4ccc(F)cc4)CC3)c3ccccc23)cc1	LASV entry inh inconclusive, Pf growth 48h inconclusive, Pf growth 96h 1.9µM, MARV entry inh inconclusive
O=[N+]([O-])c1ccc(N2CCNCC2)c(Cl)c1	none
CC(OC1=CC(=O)CCC1)C(=O)c1ccccc1 (stereo not given)	MARV entry inh inconclusive (no result: Pf growth 96h)
COc1c(Cl)cc(Cl)cc1C(=O)Nc1ccc(CN2CCOCC2)cc1	none (no result: LASV entry inh, MARV entry inh)
Cc1nc2cc(Cl)c([N+](=O)[O-])cc2s1	MARV entry inh inconclusive
COc1ccc(/C=N/NC(=O)OC(C)(C)C)cc1OC	Pf growth 48h inconclusive, Shiga inhibitor active, Pf growth 96h inconclusive, Cycloheximide cs 14
O=C(CNC(=S)NC(=O)c1ccco1)c1ccccc1	LASV entry inh inconclusive, Shiga inhibitor 75, Cycloheximide cs 37, MARV entry inh inconclusive
CN(C)/C=N/C(=S)Nc1ccc(Cl)c(Cl)c1	Shiga inhibitor 111, Cycloheximide cs 40, MARV entry inh inconclusive
COc1ccc(S(=O)(=O)N2CCCC2)cc1NC(=O)c1ccccc1F	none
